Measurements: PubChem BioAssay (NCATS)
Records with an inconclusive call do not appear. Active and inactive are the calls of the source. The call rests on the fitted dose curve.

assay: Primary qHTS for Vero E6 cytotoxicity: counterscreen for inhibitors of SARS-S pseudo-typed particle cell entry (AID 1479150); conditions: cell viability; series mostly up to 57.1 µM; activity change, negative = cytotoxicity: at the top concentration
On the % scale 0 is the no-effect control and ±100 the full control effect.

SMILES | outcome | activity change, negative = cytotoxicity
C=C1C/C(=C\C=C2/CCC[C@]3(C)[C@@H]([C@H](C)/C=C/C(C)C(C)C)CC[C@@H]23)[C@@H](O)C[C@@H]1O (stereo partly drawn) | inactive | –
CC(C)OC(=O)[C@H](C)N[P@](=O)(CO[C@H](C)Cn1cnc2c(N)ncnc21)Oc1ccccc1 | inactive | –
Cc1c(OCC(F)(F)F)ccnc1C[S@@](=O)c1nc2ccccc2[nH]1 | – | 1.97% (inactive)
N#Cc1c(N2C[C@@H]3NCCO[C@H]3C2)c(F)cc2c(=O)c(C(=O)O)cn(C3CC3)c12 | – | -3.52% (inactive)
CCOc1ccc2c(c1)C(C)=CC(C)(C)N2 | – | 3.06% [at 114 µM] (inactive)
COc1ccc(C=CC(=O)O)cc1 | – | -3.45% (inactive)
Nc1nc(Cl)nc2c1ncn2C1CC(O)C(CO)O1 (stereo not drawn) | inactive | –
CC(C)(O)CNc1nc(Nc2ccnc(C(F)(F)F)c2)nc(-c2cccc(C(F)(F)F)n2)n1 | – | -21.1% (inactive)
CCC[C@H](NC(=O)[C@@H]1[C@H]2CCC[C@H]2CN1C(=O)[C@@H](NC(=O)[C@@H](NC(=O)c1cnccn1)C1CCCCC1)C(C)(C)C)C(=O)C(=O)NC1CC1 | – | -14.4% (inactive)
CC[C@H]1OC(=O)[C@H](C)[C@@H](O[C@H]2C[C@@](C)(OC)[C@@H](O)[C@H](C)O2)[C@H](C)[C@@H](O[C@@H]2O[C@H](C)C[C@H](N(C)C)[C@H]2O)[C@](C)(OC)C[C@@H](C)C(=O)[C@H](C)[C@@H](O)[C@]1(C)O | inactive | –
CCN(CC)CCOC(=O)c1ccc(N)cc1Cl | inactive | –
C=C1CC[C@H](O)CC1=C/C=C1\CCC[C@]2(C)[C@@H]([C@H](C)/C=C/[C@H](C)C(C)C)CC[C@@H]12 | inactive | –
CNCC(=O)OCc1cccnc1N(C)C(=O)OC(C)[n+]1cnn(C[C@](O)(c2cc(F)ccc2F)[C@@H](C)c2nc(-c3ccc(C#N)cc3)cs2)c1 (stereo partly drawn) | inactive | –
